Measured values published in PubChem BioAssay (Tox21).
Results filed as inconclusive are left out. A number with no mark means an inactive call. Calls come from the whole dose curve; as a rule, active = well fitted cell-killing curve with a large enough effect in the repeat runs; inconclusive = weak or mixed curves; inactive = flat fitted curve, though single readings scatter.

Experiment: qHTS RealTime-Glo MT Cell Viability Assay in HepG2 cells - 8 hour (AID 1224873); note: nearly all actives have a fitted effect of over 55% in size
Settings: RealTime-Glo luminescence; series mostly up to 76.8 µM; viability change, negative = cytotoxic: at the top concentration
Text: National Center for Advancing Translational Sciences [NCATS]
NIH Chemical Genomics Center [NCGC]
U.S. Environmental Protection Agency [EPA]
National Institutes of Environmental Health Sciences [NIEHS]
National Toxicology Program [NTP]
U.S. Food and Drug Administration [FDA]
Measure of cell viability is critical in the cell-base assay. Analysis of cell viability is necessary for the characterization of cell responses to cytotoxic drugs and environmental stress. A RealTime-Glo MT Cell Viability Assay to monitor cell viability in real time of continues cell culture during 40 hours of compound treatment was used to screen Tox21 10K library compounds in HepG2 cells. The RealTime-Glo MT Cell Viability Assay is a nonlytic, homogeneous, bioluminescent method to measure cell viability in real time using a simple, plate-based method. The assay involves adding NanoLuc luciferase and a cell-permeant prosubstrate to cells in culture. Viable cells reduce the proprietary prosubstrate to generate a substrate for NanoLuc luciferase. This substrate diffuses from cells into the surrounding culture medium, where it is rapidly used by the NanoLuc Enzyme to produce a luminescent signal. The signal correlates with the number of viable cells, making the assay well suited for cytotoxicity studies.
Tox21 Assay Protocol Summary:
The mixture of HepG2 cell suspension and reagents were dispensed at 600cells/6 ul/well in 1536-well tissue culture treated black solid bottom plates using a Multidrop dispenser. After the assay plates were incubated at a 37 C/5% CO2 incubator for 5 hours, 23 nL of compounds dissolved in DMSO, positive and negative controls was transferred to the assay plate by a pintool work station. The plates were incubated at 37 C for 40 hours. The luminescence intensity were measured at 0h, 8h, 16h, 24h, 32h and 40h time points using ViewLux plate reader during compound treatment.
% is set by controls: 0 for no effect and ±100 for the full control effect.

| Compound | viability change, negative = cytotoxic |
| --- | --- |
| C[C@H]1O[C@H](O[C@H]2[C@H](O)[C@@H](O)[C@@H](O[C@H]3[C@H](O)[C@@H](O)[C@H](O)O[C@@H]3CO)O[C@@H]2CO)[C@H](O)[C@@H](O)[C@@H]1N[C@H]1C=C(CO)[C@@H](O)[C@H](O)[C@H]1O | 3.72% [at 35.3 µM] |
| CCN(Cc1cccc(S(=O)(=O)O)c1)c1ccccc1 | -1.75% |
| CCC(C)(C)C1CCC(=O)CC1 | -9.74% |
| O=C(O)C(=O)Nc1cccc(-c2nn[nH]n2)c1 | -1.02% [at 35.3 µM] |
| CN[C@@H]1[C@H](O)[C@H](NC)[C@H]2O[C@@]3(O)C(=O)C[C@@H](C)O[C@H]3O[C@@H]2[C@H]1O | 1.89% [at 35.3 µM] |
| CCCCC(CC)C(=O)OC(C)C (stereo not given) | 0.835% |
| CCCCCCCCOC(C)=O | 1.23% |
| CC(C)C(=O)Nc1cccc(C(F)(F)F)c1 | -7.21% [at 35.3 µM] |
| CCCCCC(=O)OCC | -4.04% |
| Cc1oc(=O)oc1CN1CCN(c2cc3c(cc2F)c(=O)c(C(=O)O)c2n3C(C)S2)CC1 (stereo not given) | 0.622% [at 35.3 µM] |
| FC(F)(F)/C(=N\OCC1OCCO1)c1ccc(Cl)cc1 | 4.62% |
| Cc1nc2ccccc2c(=O)o1 | 2.58% |
| CO[Si](CCCS)(OC)OC | -1.61% |
| NC(Cc1c[nH]c2ccccc12)C(=O)O (stereo not given) | 2.79% [at 35.3 µM] |
| Cc1ccccc1C | 0.0146% |
| C1=C\CC/C=C\CC/1 | 2.07% |
| F[Si-2](F)(F)(F)(F)F | 0.307% |
| BrC/C=C/CBr | 2.32% [at 15.8 µM] |
| CC1=NN(c2ccc(S(=O)(=O)O)cc2)C(=O)C1N=Nc1ccccc1 (stereo not given) | 0.477% |
| CN[C@@H]1[C@@H](O)[C@@H](O[C@@H]2[C@H](O)[C@H](O[C@H]3OC(CN)=CC[C@H]3N)[C@@H](N)C[C@H]2N)OCC1(C)O (stereo not given in full) | -0.478% [at 35.3 µM] |

| Compound | viability change, negative = cytotoxic |
| --- | --- |
| CC(=O)c1ccc2c(c1)CCCC2 | 0.726% |
| O=S(=O)(O)CCO | -0.692% |
| OC(CCN1CCCCC1)(c1ccccc1)c1ccccc1 | 6.76% [at 35.3 µM] |
| CCN(CCO)c1cccc(C)c1 | 0.223% |
| CCOC(=O)CC#N | 1.9% |
| O=C(c1ccc2c(c1)C(=O)OC2=O)c1ccc2c(c1)C(=O)OC2=O | -0.0567% |
| C=CCOCC(CO)(COCC=C)COCC=C | 3.42% [at 35.3 µM] |
| CC(=O)OC(C)c1ccccc1 (stereo not given) | 0.568% |
| COc1cc(C=O)ccc1OC(=O)C(C)C | -0.35% |
| C=COCCOCCOC=C | 0.431% |
| O=P(O)(O)OCC(O)CO (stereo not given) | -2% [at 35.3 µM] |
| CCC1COC(=O)O1 (stereo not given) | 0.577% |
| c1ccc(CNc2ncnc3nc[nH]c23)cc1 | -4.3% |
| CC(=O)N(CC(O)CO)c1c(I)c(C(=O)NCC(O)CO)c(I)c(C(=O)NCC(O)CO)c1I (stereo not given) | -2.04% [at 35.3 µM] |
| CCOC(=O)C(=O)c1csc(NC=O)n1 | 7.55% [at 35.3 µM] |
| CC(C)COC(=O)COc1ccc(Cl)cc1Cl | 3.47% |
| Cc1nc(C)nc(N2C[C@@H](C)N(c3ccnc([C@@H](C)O)n3)[C@@H](C)C2)n1 | 5.6% [at 35.3 µM] |
| NS(=O)(=O)c1ccccc1OC(F)(F)F | 0.586% |
| Nc1nc(=O)n([C@@H]2O[C@H](CO)[C@@H](O)[C@@H]2F)cc1I | 2.29% [at 35.3 µM] |
| CCCCC(=O)N(C)C | -0.917% |
